# Reference: PubChem BioAssay (NCI)
# About 83,000 compounds went through this panel and 20% of them were active in at least one assay; those are over-represented in the sample as a whole.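 48-hour exposure, single concentration, 96-well plates; percent growth endpoint where 0 means no net growth. Active: below 10.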 Unmarked numbers belong to inactive results. Active and inactive are the calls of the source.
# Columns and labels:
# Assay in all cases: NCI-60 one-dose screen, 48 h (100 = growth as untreated, 0 = no growth, -100 = all killed)
# Conditions in all cases: 10 µM unless noted
# HCT-15 colon = test system: HCT-15 colon
# HT29 colon = test system: HT29 colon
# SNB-75 CNS = test system: SNB-75 CNS
# SNB-19 CNS = test system: SNB-19 CNS
# U251 CNS = test system: U251 CNS
# PC-3 prostate = test system: PC-3 prostate
# SK-MEL-5 melanoma = test system: SK-MEL-5 melanoma
# UACC-62 melanoma = test system: UACC-62 melanoma
# LOX IMVI melanoma = test system: LOX IMVI melanoma
# SK-MEL-28 melanoma = test system: SK-MEL-28 melanoma
SMILES,growth (HCT-15 colon),growth (HT29 colon),growth (SNB-75 CNS),growth (SNB-19 CNS),growth (U251 CNS),growth (PC-3 prostate),growth (SK-MEL-5 melanoma),growth (UACC-62 melanoma),growth (LOX IMVI melanoma),growth (SK-MEL-28 melanoma)
O=C1NC(=O)[C@@H](c2cn3c4c(cccc24)CCC3)[C@@H]1c1c[nH]c2ccccc12,16.8%,0.272% (active),5.51% (active),27.3%,8.44% (active),21.1%,3.82% (active),33.9%,19.2%,61.3%
c1ccc2c(c1)CCN(NCCN1CCCC1)C2,105%,101%,70.9%,107%,94.3%,64.6%,104%,98.6%,90.1%,109%
C#Cc1cccc(Nc2ncnc3cc4c(cc23)OCCOCCOCCO4)c1,68.8%,57%,57.7%,60.9%,57%,57.3%,58.1%,32.9%,51%,57.6%
Clc1nc(Cl)c2ncn(CC#CCn3cnc4c(Cl)nc(Cl)nc43)c2n1,-65.7% (active),-44.2% (active),8.25% (active),12.2%,-75.8% (active),-72.1% (active),-66.9% (active),-11.6% (active),-83.4% (active),-26.1% (active)
Cc1cc2c(-c3nc4ccccn4c3NC3CCCCC3)c(O)c(O)cc2c(O)c1-c1c(C)cc2c(-c3nc4ccccn4c3NC3CCCCC3)c(O)c(O)cc2c1O,19.9%,25.7%,28%,25.3%,19.8%,18.4%,23.9%,-1.66% (active),27.4%,38.9%
O=C(c1ccc(/C=C/c2n[nH]c3ccccc23)cc1)N1CCNCC1,40.3%,13.5%,0.841% (active),68.7%,58.9%,38.3%,53.1%,48.7%,5.66% (active),46.2%
N#Cc1ccc(-n2nnc3ccccc32)cc1C#N,99.8%,108%,121%,112%,91.3%,101%,97.6%,94.5%,99.4%,104%
C=CC(=O)N(C)[C@H]1C[C@H]2OC(C)(C1OC)n1c3ccccc3c3c4c(c5c6ccccc6n2c5c31)C(=O)NC4 (stereo not given in full),-46.5% (active),3.17% (active),-16.8% (active),-1.51% (active),-35.8% (active),17.5%,-94.3% (active),-28.1% (active),-55.6% (active),5.52% (active)
C=CCCCOC1[C@H](OCc2ccccc2)C(OCc2ccccc2)C(OC)O[C@@H]1CNC(=O)c1cccc(I)c1 (stereo not given in full),24.9%,33.1%,54.4%,49.9%,25.4%,25%,-6.8% (active),30.9%,11.4%,70.5%
Cn1c(Nc2ccc(C(F)(F)F)cc2)nc2cc(Oc3ccnc(-c4ncc(C(F)(F)F)[nH]4)c3)ccc21,21.4%,6.83% (active),61.2%,56.6%,46.3%,65.8%,39%,8.71% (active),34.1%,8.35% (active)
COc1cccc(Nc2ncnn3ccc(CN4CC[C@@H](N)[C@H](O)C4)c23)c1,28.7%,27.1%,-44.6% (active),43.1%,63.2%,56.3%,76.2%,93.4%,35.3%,89.7%
COc1ccc(S(=O)(=O)N(C(C)=O)c2ccccc2/C=C/c2cc[n+]([O-])cc2)cc1,17.9%,1.49% (active),4.75% (active),25.4%,9.19% (active),17.9%,7.61% (active),37.1%,18%,45.4%
CC(C)c1cc(CNc2nc(Nc3cc(C4CC4)[nH]n3)cc(N3CCN(C)CC3)n2)on1,6.83% (active),0.12% (active),-64.2% (active),13.4%,1.02% (active),4.54% (active),-24.2% (active),-63.5% (active),-58.4% (active),-13.9% (active)
CNC(=O)c1cc(COc2nnc(Nc3ccc(Cl)cc3)c3ccoc23)ccn1,70.1%,71%,-39.3% (active),19.6%,15.1%,34.5%,-0.858% (active),47.8%,15.5%,52.5%
O=C(Cc1ccc(-c2ccc(OCCN3CCOCC3)cc2)cn1)NCc1ccccc1,7.16% (active),4.32% (active),15.3%,14.1%,3.6% (active),15.2%,-39.8% (active),29%,17.5%,36.1%
CN(C)C[C@@H]1CCn2cc(c3ccccc32)C2=C(C(=O)NC2=O)c2cn(c3ccccc23)CCO1,-31.7% (active),0.848% (active),-76.1% (active),15.3%,-70.8% (active),0.163% (active),22.5%,43%,-70.1% (active),-92.6% (active)
Nc1ncnc2c1ccn2-c1cccc(NC(=O)c2ccc(N3CCOCC3)c(C(F)(F)F)c2)c1,31.5%,38.2%,67.3%,95.7%,39.5%,35.6%,41.6%,43.4%,41.2%,81.2%
O=C(Nc1ccc(-c2ccnc(Nc3ccc(N4CCOCC4)cc3)n2)cc1)[C@@H]1CCCN1,23.3%,18.6%,-1.55% (active),83.4%,51.4%,61.2%,49.2%,68.5%,30.4%,54.5%
C[C@@H](NC(=O)c1ncnc(N)c1Cl)c1ncc(C(=O)Nc2cc(C(F)(F)F)c(Cl)cn2)s1,86.4%,20.1%,103%,94.7%,75.9%,93.7%,51.2%,-0.831% (active),36.5%,9.63% (active)
Cc1nc2cc(-c3nn(C(C)C)c4ncnc(N)c34)ccc2o1,1.74% (active),-8.06% (active),-70.1% (active),-4.62% (active),-15.3% (active),3% (active),-49.2% (active),-53% (active),-21.1% (active),-34.3% (active)
CO/C=C/C(=O)c1cc2cnc3c(=N)cc(NC(=O)C(C)C)c([nH]1)c23,-26.8% (active),-21.5% (active),-11.8% (active),-29.8% (active),-74.3% (active),-21.6% (active),-96.9% (active),-53.8% (active),-73.9% (active),-44.8% (active)
COc1ccc(Cc2cc(-c3ccccc3C)n[nH]c2=O)cc1,107%,98.1%,72.7%,87.1%,100%,81.7%,99.2%,94.8%,109%,106%
C/C(=N\NC(=O)Cn1c(-c2ccc(S(C)(=O)=O)cc2)nc2ccccc21)c1ccc(Cl)cc1,87.8%,98.3%,81.1%,93.4%,89.7%,52.2%,91.7%,84.7%,100%,113%
C=C1C(=O)O[C@H]2[C@H]1CC/C(C=Nc1c(N)cc(C(F)(F)F)cc1C(F)(F)F)=C\CC[C@@]1(C)O[C@@H]21,-31.1% (active),-15.2% (active),48.6%,36.8%,8.57% (active),-12.8% (active),-43.6% (active),-57.1% (active),-87.5% (active),-17.2% (active)
